Test results from the supplement of paper PMC11732987, “Enantioselective OTUD7B fragment discovery through chemoproteomics screening and high-throughput optimisation” (Communications Chemistry, 2025).
Values without a mark were called inactive.

Each target was assayed with ClCC(=O)N1CCC(CC#N)C1 (assay: log2 ratio of Biotin-Ahx-Ub-VS probe labelling (compound/DMSO); higher = less target engagement, active = hit call of the paper (q ≤ 0.05, log2 ratio ≤ -1)). Conditions: compound concentration: 50uM; treatment time: 3 h.
Protocol: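 Round 2 competitive ABPP in HEK293T lysate. Purified HTC-D2B compounds were tested at 50 and 200 µM for 3 h, followed by Biotin-Ahx-Ub-VS enrichment and diaPASEF LC-MS/MS. Values are the average log2 ratio (compound/DMSO) from an unpaired t-test (n=3 treated, n=26 DMSO).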

Chain of UniProt P51784 (P51784 whole entry): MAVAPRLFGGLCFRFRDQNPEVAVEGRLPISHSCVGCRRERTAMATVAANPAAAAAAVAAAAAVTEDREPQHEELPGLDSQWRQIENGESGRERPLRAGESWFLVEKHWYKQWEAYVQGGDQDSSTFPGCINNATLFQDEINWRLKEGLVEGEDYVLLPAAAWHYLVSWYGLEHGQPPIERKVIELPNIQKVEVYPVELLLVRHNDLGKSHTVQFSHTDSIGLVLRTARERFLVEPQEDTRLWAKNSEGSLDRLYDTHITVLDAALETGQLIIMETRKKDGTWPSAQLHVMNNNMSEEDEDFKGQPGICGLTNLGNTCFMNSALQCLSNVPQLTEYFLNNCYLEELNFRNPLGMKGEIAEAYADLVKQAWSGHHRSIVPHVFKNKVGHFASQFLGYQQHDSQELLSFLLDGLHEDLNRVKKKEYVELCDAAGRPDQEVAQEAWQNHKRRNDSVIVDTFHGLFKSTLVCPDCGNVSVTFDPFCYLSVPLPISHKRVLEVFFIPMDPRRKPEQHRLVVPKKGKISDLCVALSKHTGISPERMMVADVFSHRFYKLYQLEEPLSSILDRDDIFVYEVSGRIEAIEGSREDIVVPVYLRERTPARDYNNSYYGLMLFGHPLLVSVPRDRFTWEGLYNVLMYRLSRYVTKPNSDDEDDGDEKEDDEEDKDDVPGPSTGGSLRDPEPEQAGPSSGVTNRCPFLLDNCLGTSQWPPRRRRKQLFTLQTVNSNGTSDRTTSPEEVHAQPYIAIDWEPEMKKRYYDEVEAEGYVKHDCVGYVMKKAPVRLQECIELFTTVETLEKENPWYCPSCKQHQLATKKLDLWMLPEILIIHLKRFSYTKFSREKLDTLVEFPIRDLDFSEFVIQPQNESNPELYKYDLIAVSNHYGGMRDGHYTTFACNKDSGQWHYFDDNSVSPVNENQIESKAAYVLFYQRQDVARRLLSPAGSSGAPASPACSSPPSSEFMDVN
Chain of UniProt P09936 (P09936 whole entry, looked up): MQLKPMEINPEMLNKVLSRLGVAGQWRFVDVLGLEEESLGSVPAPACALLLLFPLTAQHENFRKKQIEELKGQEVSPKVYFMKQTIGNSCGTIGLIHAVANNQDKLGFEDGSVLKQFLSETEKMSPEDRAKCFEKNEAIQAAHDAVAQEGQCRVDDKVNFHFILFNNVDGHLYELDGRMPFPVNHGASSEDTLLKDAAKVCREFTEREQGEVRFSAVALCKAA
Chain of UniProt Q9Y4E8 (Q9Y4E8 whole entry): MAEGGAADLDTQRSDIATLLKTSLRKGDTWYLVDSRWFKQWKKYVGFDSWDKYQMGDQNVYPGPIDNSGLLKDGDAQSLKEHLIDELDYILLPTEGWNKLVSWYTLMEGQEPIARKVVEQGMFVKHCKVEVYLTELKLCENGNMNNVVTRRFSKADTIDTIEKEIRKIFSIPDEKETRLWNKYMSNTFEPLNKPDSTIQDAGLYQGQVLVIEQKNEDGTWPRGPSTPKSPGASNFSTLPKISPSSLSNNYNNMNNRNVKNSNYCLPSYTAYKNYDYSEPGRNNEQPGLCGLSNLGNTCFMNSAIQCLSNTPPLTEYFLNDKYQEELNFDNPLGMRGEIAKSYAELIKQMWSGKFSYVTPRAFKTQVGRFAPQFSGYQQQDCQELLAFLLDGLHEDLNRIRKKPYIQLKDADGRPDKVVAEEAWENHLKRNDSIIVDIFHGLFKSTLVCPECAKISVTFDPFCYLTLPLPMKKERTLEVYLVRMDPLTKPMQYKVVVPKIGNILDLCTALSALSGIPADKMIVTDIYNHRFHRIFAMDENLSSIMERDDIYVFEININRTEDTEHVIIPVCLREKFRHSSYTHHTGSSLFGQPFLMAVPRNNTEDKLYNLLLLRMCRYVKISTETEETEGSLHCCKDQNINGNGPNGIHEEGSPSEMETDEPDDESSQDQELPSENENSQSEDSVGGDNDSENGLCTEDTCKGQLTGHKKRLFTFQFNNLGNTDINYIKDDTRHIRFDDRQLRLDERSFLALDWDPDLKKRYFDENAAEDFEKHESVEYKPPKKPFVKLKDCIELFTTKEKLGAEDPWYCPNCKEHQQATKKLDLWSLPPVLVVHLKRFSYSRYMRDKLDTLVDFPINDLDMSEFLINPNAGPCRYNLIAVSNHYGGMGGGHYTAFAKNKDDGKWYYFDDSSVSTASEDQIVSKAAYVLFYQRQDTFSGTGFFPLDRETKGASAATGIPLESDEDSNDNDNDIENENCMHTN
Chain of UniProt P62068 (P62068 whole entry): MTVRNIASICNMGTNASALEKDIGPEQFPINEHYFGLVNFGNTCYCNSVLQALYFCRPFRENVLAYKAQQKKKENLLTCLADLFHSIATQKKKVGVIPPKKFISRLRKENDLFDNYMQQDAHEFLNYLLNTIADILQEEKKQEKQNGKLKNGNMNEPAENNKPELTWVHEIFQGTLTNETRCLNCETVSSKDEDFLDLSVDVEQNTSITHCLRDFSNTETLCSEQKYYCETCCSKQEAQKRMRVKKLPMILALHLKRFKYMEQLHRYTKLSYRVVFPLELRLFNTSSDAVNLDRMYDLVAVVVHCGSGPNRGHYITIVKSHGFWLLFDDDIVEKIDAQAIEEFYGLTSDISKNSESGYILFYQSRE
Chain of UniProt O94966 (O94966 whole entry): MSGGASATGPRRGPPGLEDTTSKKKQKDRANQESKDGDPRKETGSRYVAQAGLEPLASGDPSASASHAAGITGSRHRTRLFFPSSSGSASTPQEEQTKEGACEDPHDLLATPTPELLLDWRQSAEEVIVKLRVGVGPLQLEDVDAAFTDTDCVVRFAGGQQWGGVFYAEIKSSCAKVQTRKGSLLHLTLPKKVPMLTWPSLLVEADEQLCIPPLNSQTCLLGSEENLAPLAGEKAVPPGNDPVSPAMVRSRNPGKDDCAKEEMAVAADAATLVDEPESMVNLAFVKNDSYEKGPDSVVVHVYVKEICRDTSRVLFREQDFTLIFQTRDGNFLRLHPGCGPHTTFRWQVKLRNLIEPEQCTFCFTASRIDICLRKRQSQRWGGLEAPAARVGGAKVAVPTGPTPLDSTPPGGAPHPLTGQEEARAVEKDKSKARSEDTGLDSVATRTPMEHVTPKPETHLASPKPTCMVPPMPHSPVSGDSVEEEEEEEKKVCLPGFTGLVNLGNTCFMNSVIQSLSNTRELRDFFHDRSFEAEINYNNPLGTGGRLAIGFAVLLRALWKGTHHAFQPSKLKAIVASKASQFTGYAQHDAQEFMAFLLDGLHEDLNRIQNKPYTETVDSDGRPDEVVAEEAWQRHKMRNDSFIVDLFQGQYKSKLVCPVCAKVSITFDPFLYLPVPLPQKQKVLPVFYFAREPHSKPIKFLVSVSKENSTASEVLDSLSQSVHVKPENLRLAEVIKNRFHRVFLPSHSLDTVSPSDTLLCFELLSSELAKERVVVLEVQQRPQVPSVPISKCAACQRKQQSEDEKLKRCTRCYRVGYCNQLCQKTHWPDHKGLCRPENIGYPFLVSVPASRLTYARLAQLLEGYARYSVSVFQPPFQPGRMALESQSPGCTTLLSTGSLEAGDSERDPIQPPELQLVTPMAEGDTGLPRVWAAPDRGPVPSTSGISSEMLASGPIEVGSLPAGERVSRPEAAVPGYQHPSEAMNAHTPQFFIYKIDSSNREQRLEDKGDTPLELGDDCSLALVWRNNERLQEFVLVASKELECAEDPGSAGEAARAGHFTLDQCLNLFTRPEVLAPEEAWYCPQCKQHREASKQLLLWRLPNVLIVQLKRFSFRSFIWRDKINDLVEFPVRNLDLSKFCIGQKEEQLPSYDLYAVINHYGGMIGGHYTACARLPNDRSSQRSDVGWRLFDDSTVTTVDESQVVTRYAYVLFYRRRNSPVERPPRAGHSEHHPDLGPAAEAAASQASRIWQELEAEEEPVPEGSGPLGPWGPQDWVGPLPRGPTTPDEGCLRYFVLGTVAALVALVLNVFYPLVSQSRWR
Chain of UniProt Q9P2H5 (Q9P2H5 whole entry): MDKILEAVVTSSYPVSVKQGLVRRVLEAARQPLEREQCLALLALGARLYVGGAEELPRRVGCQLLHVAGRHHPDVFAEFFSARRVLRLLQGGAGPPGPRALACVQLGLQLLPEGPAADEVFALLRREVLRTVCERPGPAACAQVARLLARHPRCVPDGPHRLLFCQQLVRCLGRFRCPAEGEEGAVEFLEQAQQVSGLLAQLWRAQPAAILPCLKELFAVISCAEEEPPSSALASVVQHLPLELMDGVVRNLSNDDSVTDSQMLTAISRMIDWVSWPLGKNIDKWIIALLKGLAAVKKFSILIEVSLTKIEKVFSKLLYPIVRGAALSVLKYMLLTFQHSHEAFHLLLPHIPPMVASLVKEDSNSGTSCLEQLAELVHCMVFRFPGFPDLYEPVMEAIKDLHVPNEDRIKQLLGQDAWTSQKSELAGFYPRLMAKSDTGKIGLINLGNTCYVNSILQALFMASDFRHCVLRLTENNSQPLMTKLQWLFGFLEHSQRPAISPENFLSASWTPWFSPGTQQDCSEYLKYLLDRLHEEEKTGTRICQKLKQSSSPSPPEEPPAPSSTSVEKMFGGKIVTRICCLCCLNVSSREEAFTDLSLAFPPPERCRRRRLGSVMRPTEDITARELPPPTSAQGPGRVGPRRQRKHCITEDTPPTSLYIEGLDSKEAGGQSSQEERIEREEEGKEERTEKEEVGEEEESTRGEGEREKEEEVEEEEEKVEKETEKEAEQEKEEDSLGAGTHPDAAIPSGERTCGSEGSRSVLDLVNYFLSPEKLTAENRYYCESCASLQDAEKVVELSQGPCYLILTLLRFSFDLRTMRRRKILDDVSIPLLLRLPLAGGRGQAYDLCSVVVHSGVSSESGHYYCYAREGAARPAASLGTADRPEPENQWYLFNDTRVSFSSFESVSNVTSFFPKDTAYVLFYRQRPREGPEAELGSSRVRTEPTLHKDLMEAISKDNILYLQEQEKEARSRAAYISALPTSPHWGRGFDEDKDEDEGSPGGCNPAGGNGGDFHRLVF

Row | Target | log2 ratio of Biotin-Ahx-Ub-VS probe labelling
1 | USP5 (UniProt P45974) | -0.0602
2 | UCHL1 (UniProt P09936) | -0.297
3 | UniProt P51784 | -0.0555
4 | USP8 (UniProt P40818) | -0.261
5 | USP19 (UniProt O94966) | -0.285
6 | YOD1 (UniProt Q5VVQ6) | -0.225
7 | USP15 (UniProt Q9Y4E8) | -0.281
8 | USP9X (UniProt Q93008) | 0.0276
9 | USP22 (UniProt Q9UPT9) | -0.132
10 | UniProt Q9P2H5 | -0.115
11 | OTUB1 (UniProt Q96FW1) | -0.024
12 | UniProt Q5T2D3 | -0.206
13 | USP28 (UniProt Q96RU2) | -0.0624
14 | USP10 (UniProt Q14694) | -0.155
15 | USP14 (UniProt P54578) | -0.25
16 | USP48 (UniProt Q86UV5) | -0.0601
17 | USP46 (UniProt P62068) | -0.14
18 | USP24 (UniProt Q9UPU5) | -0.155
19 | FAM105A (UniProt Q9NUU6) | -0.103
20 | USP12 (UniProt O75317) | -0.0667

Same assay, conditions: compound concentration: 200uM; treatment time: 3 h

Row | Target | log2 ratio of Biotin-Ahx-Ub-VS probe labelling
21 | USP5 (UniProt P45974) | 0.0332
22 | UCHL1 (UniProt P09936) | -0.13
23 | UniProt P51784 | -0.0925
24 | USP8 (UniProt P40818) | -0.168
25 | USP19 (UniProt O94966) | -0.557
26 | YOD1 (UniProt Q5VVQ6) | 0.00802
27 | USP15 (UniProt Q9Y4E8) | -0.268
28 | USP9X (UniProt Q93008) | -0.109
29 | USP22 (UniProt Q9UPT9) | -0.153
30 | UniProt Q9P2H5 | 0.00502
31 | OTUB1 (UniProt Q96FW1) | -0.102
32 | UniProt Q5T2D3 | -0.203
33 | USP28 (UniProt Q96RU2) | -0.291
34 | USP10 (UniProt Q14694) | -0.0316
35 | USP14 (UniProt P54578) | 0.0716
36 | USP48 (UniProt Q86UV5) | -0.185
37 | USP46 (UniProt P62068) | -0.548
38 | USP24 (UniProt Q9UPU5) | -0.576
39 | FAM105A (UniProt Q9NUU6) | 0.0672
40 | USP12 (UniProt O75317) | -0.647
